CYP2C9 act: increases human cytochrome P450 2C9 activity. AID 1024. 96,000 tested, 1.4% active. activation factor at 5 µM. recombinant CYP2C9, luciferin-H conversion, luminescence; stronger effect = higher value; factor 1 = untreated enzyme, 0 = blocked;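 active = activation factor of 2 or more for CYP2C9 at a 5 µM dose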;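 note: 0 = sulfaphenazole-blocked wells and 1 = vehicle-only wells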
CYP2C19 act: cytochrome P450 2C19 (human) activation | recombinant CYP2C19, luciferin-H EGE luminescence; stronger effect = higher value; 0 = fully inhibited enzyme, 1 = untreated enzyme | 96,000 tested, under 10 active | activation factor at 5 µM;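 active = activation factor of at least 2 at 5 µM in the primary screen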;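 note: 0 = wells with 2.5 mM tranylcypromine and 1 = vehicle-only wells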
Target sequence (P33261 whole entry, looked up): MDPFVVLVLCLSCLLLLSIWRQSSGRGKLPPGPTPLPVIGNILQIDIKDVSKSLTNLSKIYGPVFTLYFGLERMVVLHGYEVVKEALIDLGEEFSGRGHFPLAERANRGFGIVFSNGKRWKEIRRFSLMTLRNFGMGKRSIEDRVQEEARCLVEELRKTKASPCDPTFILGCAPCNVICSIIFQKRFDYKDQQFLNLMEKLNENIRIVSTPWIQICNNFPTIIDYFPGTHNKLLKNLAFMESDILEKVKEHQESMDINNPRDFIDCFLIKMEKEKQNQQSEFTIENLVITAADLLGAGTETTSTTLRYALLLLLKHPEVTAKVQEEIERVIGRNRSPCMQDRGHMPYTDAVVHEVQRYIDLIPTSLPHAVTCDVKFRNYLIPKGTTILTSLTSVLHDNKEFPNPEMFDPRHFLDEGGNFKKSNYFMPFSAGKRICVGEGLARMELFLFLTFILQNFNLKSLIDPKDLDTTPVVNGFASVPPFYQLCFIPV
CYP2C19 inh: blocks human cytochrome P450 2C19; inhibition, % at 5 µM; CYP2C19 Supersomes, luciferin-H EGE luminescence, 30 min; 96,000 tested, 21% active; P33261;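 active = CYP2C19 inhibition above a set limit at 5 µM in the primary screen, cut at about 50% in these data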;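 note: plate controls were negative control wells for no effect and 2.5 mM tranylcypromine positive control for full effect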
Cav3 T inh: human Cav3.2 channel inhibition, primary screen. AID 449739. 100,000 tested, 4% active. B-score at 10 µM. O95180. Cav3.2-expressing cells, Fluo-4 calcium fluorescence FDSS; stronger effect = lower value;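 active = single-dose well whose peak fluorescence ratio is a statistical outlier from its plate by either plate-standardised score or position-corrected B-score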
CYP2C9 inh: blocks human cytochrome P450 2C9. P11712. CYP2C9 Supersomes, luciferin-H conversion, luminescence. inhibition, % at 5 µM. 96,000 tested, 20% active;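 active = blocking of liver enzyme CYP2C9 beyond about 50% at 5 µM, limit read from the data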
Numbers without * were called inactive. Compounds with a hit are over-represented: about 27% of the library has one in this group of screens.

Results for O=C(Nc1cc(C(F)(F)F)ccc1N1CCCC1)c1ccc2c(c1)OCO2 ?
CYP2C9 act: 0.2; CYP2C19 act: 0.3; CYP2C19 inh: 69.2*; Cav3 T inh: -3.43; CYP2C9 inh: 76.7*

Results for O=C(Nc1ccccc1N1CCCCC1)c1ccc(F)cc1 ?
CYP2C9 act: 1; CYP2C19 act: 0.8; CYP2C19 inh: 16.1; Cav3 T inh: -2.8; CYP2C9 inh: -1.0

Results for Cc1ccc(N(CC(=O)N2CC(=O)Nc3ccccc32)S(=O)(=O)c2ccc3c(c2)OCCO3)cc1 ?
Cav3 T inh: -1.72

Results for O=C1c2ccccc2C(Nc2ccc(Cl)cn2)N1c1cccnc1 (configuration not stated) ?
CYP2C9 act: 0.8; CYP2C19 act: 0.2; CYP2C19 inh: 84.7*; Cav3 T inh: -0.473; CYP2C9 inh: 24.6

What do the screens show for `N#Cc1cc2sc3nnc(-c4ccncc4)n3c2cc1C#N`?
CYP2C9 act: 0.3; CYP2C19 act: 0.1; CYP2C19 inh: 92.4*; Cav3 T inh: 2.12; CYP2C9 inh: 65.1*

What do the screens show for `COc1ccc(-n2c(SCC(=O)Nc3nc(C)cs3)nnc2-c2ccoc2C)cc1`?
Cav3 T inh: -6.54*

What do the screens show for `COc1cc(C(=O)Nc2ccc(S(=O)(=O)N3CCc4ccccc43)cc2)cc(OC)c1OC`?
CYP2C9 act: 0.1; CYP2C19 act: 0.5; CYP2C19 inh: 49.9; Cav3 T inh: -5.29*; CYP2C9 inh: 91.0*

How did CCC(CC)C(=O)Nc1ccc(Sc2ccc([N+](=O)[O-])cc2)cc1 do in these assays?
CYP2C9 act: 1; CYP2C19 act: 0.9; CYP2C19 inh: 12.9; Cav3 T inh: -5.12*; CYP2C9 inh: 0.6

What do the screens show for `CCCCCCn1c(=O)c(-c2nc3ccccc3c(=O)[nH]2)c(O)c2ccccc21`?
CYP2C9 act: 1; CYP2C19 act: 1.1; CYP2C19 inh: -14.4; CYP2C9 inh: -4.8

Results for C(=N\Nc1nc2ccccc2s1)/c1cccs1 ?
CYP2C9 act: 0.9; CYP2C19 act: 0.7; CYP2C19 inh: 29.5; Cav3 T inh: 0.12; CYP2C9 inh: 11.8

What do the screens show for `Cc1onc(-c2ccccc2)c1C(=O)Nc1cccc(OC(C)C)c1`?
CYP2C9 act: 0.7; CYP2C19 act: 0.7; CYP2C19 inh: 32.0; Cav3 T inh: -0.987; CYP2C9 inh: 32.5

What do the screens show for `COc1ccc(OC)c(-c2cn(S(=O)(=O)c3ccccc3)nc2N)c1`?
CYP2C9 act: 0.7; CYP2C19 act: 0.8; CYP2C19 inh: 22.0; Cav3 T inh: -1.06; CYP2C9 inh: 30.9

Results for COc1ccc(C(CNC(=O)c2cc(C)oc2C)N2CCOCC2)cc1 (configuration not stated) ?
CYP2C9 act: 0.9; CYP2C19 act: 0.4; CYP2C19 inh: 59.5*; Cav3 T inh: 1.31; CYP2C9 inh: 8.4

What do the screens show for `CC1CCN(c2nc(-c3ccco3)c3c(c2C#N)CC(C)(C)OC3)CC1`?
CYP2C9 act: 0.4; CYP2C19 act: 1.1; CYP2C19 inh: -10.9; Cav3 T inh: 0.452; CYP2C9 inh: 55.8*

What do the screens show for `COc1ccccc1OCC(=O)Nc1ccc(S(=O)(=O)NC(C)=O)cc1`?
CYP2C9 act: 0.8; CYP2C19 act: 1.1; CYP2C19 inh: -11.0; Cav3 T inh: 0.27; CYP2C9 inh: 21.7

What do the screens show for `O=C(COC(=O)c1ccc(Sc2ccccc2)c([N+](=O)[O-])c1)NC1CCCc2ccccc21` (configuration not stated)?
CYP2C9 act: 0.1; CYP2C19 act: 1.1; CYP2C19 inh: -11.8; Cav3 T inh: -1.28; CYP2C9 inh: 88.1*

Results for CCSc1nnc(-c2ccccc2NC(=O)CC)c(=O)[nH]1 ?
CYP2C9 act: 0.8; CYP2C19 act: 1.1; CYP2C19 inh: -12.9; CYP2C9 inh: 24.9

How did CC(C)(C)SCCNS(=O)(=O)c1ccc2ccccc2c1 do in these assays?
CYP2C9 act: 2.7*; CYP2C19 act: 0.1; CYP2C19 inh: 86.5*; Cav3 T inh: -5.11; CYP2C9 inh: -166.4

What do the screens show for `CCNC(=O)NC(=O)C(C)SCc1ccccc1C` (configuration not stated)?
CYP2C9 act: 0.6; CYP2C19 act: 0.3; CYP2C19 inh: 67.4*; Cav3 T inh: -0.0245; CYP2C9 inh: 43.6

What do the screens show for `COC(=O)c1cc(Br)c(=O)n(CCc2ccc(F)cc2)c1`?
CYP2C9 act: 0.4; CYP2C19 act: 0.1; CYP2C19 inh: 93.9*; Cav3 T inh: 0.821; CYP2C9 inh: 55.6*

What do the screens show for `CCN1CCN(C2=C(Cl)C(=O)N(Cc3ccccc3)C2=O)CC1`?
Cav3 T inh: 1.38

Screening results (PubChem)
